In PubChem BioAssay AID1347426 (Functional Genomics Laboratory (NCATS/FGL), 2020) one finds median seed-adjusted z-score data, which are given here for 108 sequences.

Among all 31,000 sequences or so, about 1,400 (4.5%) were called active.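 Rule for the calls: active = median seed-adjusted z-score above 1 or below -1; inactive = the rest.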 This excerpt belongs to a sample that is enriched for actives.

A short description of the assay: Novel Modifiers of Survival Motor Neuron (SMN) Protein: Gene Identification via Genome-wide siRNA Screen.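 Note: luminescence tracks full-length SMN protein made from the SMN2 reporter.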 The conditions noted are these: HEK293T SMN2-luciferase reporter, siRNA knockdown, 72 h; actives lie on both sides. The text has this: Spinal muscular atrophy (SMA) is the most common neuromuscular autosomal recessive disorder and one of the leading genetic causes of infant death. SMA results from mutations inducing loss of function or deletion in the survival of motor neuron-1 gene (SMN1), leading to deficiency of the survival motor neuron (SMN) protein. Although a second nearly identical gene, SMN2, is retained in humans, its expression primarily produces an aberrantly spliced isoform that is largely unstable and quickly degraded. We performed a genome-wide RNAi screen using a cell-based reporter assay to identify genes and pathways that modulate SMN protein stability. The screen identified over 200 genes that led to the greatest increase or decrease in luciferase expression.
Using HEK293T cells stably expressing a luciferase reporter that combines the promoter and splicing based cassettes in tandem with the major portion of the native SMN2 cDNA with luciferase, we performed a genome-wide RNAi screen to identify modulators of SMN protein levels. Luciferase is expressed when full-length SMN protein is generated with luminescence signal proportional to SMN protein levels. Our luciferase-based reporter assay was used to screen Ambion Silencer Select Human Druggable Genome siRNA library (10418 genes, 3 unique siRNAs per gene) using lipid-based reverse transfection.
Briefly, 1 pmol of each siRNA was spotted to a well of a 384-well plate (Corning, Corning, NY) and 20 microL of serum-free DMEM containing […] of Lipofectamine RNAiMax (Life Technologies, Carlsbad, CA) was then added to each well. Transfected cells were maintained at 37 degrees C in 5% CO2 for 72 hours, 20 microL of ONE-Glo Reagent (Promega) was added to wells for luciferase quantification. Raw luminescence reads were normalized to Ambion(R) Silencer(R) Negative Control #2 siRNA, then log10 transformed. A robust statistical measure of median absolute deviation (MAD) to standardize siRNA activities from each screen. Common Seed Analysis was used to help prioritize clean hits as opposed to those appearing to arise from seed based off-target effects. Candidate modulators were defined as the genes having a MAD score greater than 1.0 or less than -1.0.
On to GAACGUAAGAAAUACAAUUTT against HSPA4L, for which the median seed-adjusted z-score was 0.288 (inactive). With CGGGUAAACUAUGAGCUGATT against ADCY2, the median seed-adjusted z-score is 0.173 (inactive). Regarding CCCUCUCACCAUUACUUCATT against CRYAB, the median seed-adjusted z-score is 0.354 (inactive). For GCCCAUCACCUCUUCAUGATT against RAMP1 the value was -0.031 (inactive); for CAUUAUCUCGUUUCCGGAATT against IFNGR2, 0.148 (inactive); for GACCUGGGCUUAGACAGUUTT against NDUFAB1, -0.282 (inactive). For GAAUGCAUGUGAUCACCUATT against SF3B14 the value was -1.26 (active); for CCAGCAGCAUGGAAGUUGUTT against HSD3B7, -0.0819 (inactive). GGCUAUGACGGGAAGGAGATT against PTPN7: the median seed-adjusted z-score was -0.189 (inactive). With GGUUUCAACUGGACUUCUATT against MFSD5, the median seed-adjusted z-score is 0.205 (inactive).

On to GGGAAGUGGUAAAUAAAGATT against MCM7, for which the median seed-adjusted z-score was 0.0993 (inactive). For the sequence GGGUUUGCACUGAAACGAATT against CIR, the median seed-adjusted z-score was -0.197 (inactive). For CCAUCACGUUCAUUACCUUTT against GAN the value was -1.07 (active); for GCAACAUCCUGGUUUUCGATT against LRP2, -0.512 (inactive). For AGUGGGUGCUGAACCAUGATT against FES the value was 0.402 (inactive); for CUUCCAUGCCUUUGACCUATT against CDCP2, 0.0708 (inactive). Take CCAGCACGUUGGAAGACCATT against ZNF808: the median seed-adjusted z-score is 0.138 (inactive). For GUACUUACCUUGUGAGGCATT against VAV3 the value was 0 (inactive); for UCAAGGCCCUGUGCGCUAATT against PPP4C, 1.15 (active); for GAAUCGUUGUCAGAGCCUUTT against LMNB1, 0.0619 (inactive). For CCAGCGAGCUGAUCCUCAATT against MYCN the value was 0.00242 (inactive).

For the sequence UUUCCAAACAAGUACCUAATT against CKS2, the median seed-adjusted z-score is 0.0907 (inactive).

As to GCAGAAGAAAGAACCCGUUTT against DYNC1I1, the median seed-adjusted z-score is -0.716 (inactive). For GCCGGUAUGUGAAGGAGAATT against CLK3 the value was -1.11 (active). For GCAUAACUGUAACAGAGAATT against RPP30 the value was -0.656 (inactive); for GGAUAUGCAUGCAAUCAAATT against ADAM23, -0.0279 (inactive); for CAUUCGCUCUCAUACUGGATT against CTCF, -0.0821 (inactive). With GCAGUUAACACUCAAGGAATT against MKKS, the median seed-adjusted z-score is 1.03 (active).

As for CAAAUCCUGUCUAACAAAATT against MYH7, the median seed-adjusted z-score is 0.659 (inactive). For UGCCCUUGGCUAUCCCUGATT against SLC30A3 the value was -1.26 (active).

Regarding AGAGCAUUCACAAACUGAATT against RBM8A, the median seed-adjusted z-score is 0 (inactive). For CGCUCUACCUGAUCUGCUATT against SLC43A2 the value was -0.202 (inactive); for CACCGACAAUAUAAAGGAATT against SLC25A32, -0.299 (inactive); for GCCUUGCGCUAAAUCUCGATT against NSD1, -0.372 (inactive). Take CUACACCUGUUUCAACAGATT against USPL1: the median seed-adjusted z-score was -1.87 (active). On to AGGUCUCAGAUGAAGCGGUTT against PPM1B, for which the median seed-adjusted z-score is 0 (inactive). For CGCACGGACUGUACCAUUUTT against ETV2 the value was 0 (inactive); for AGCACUGCAUGUUCACCGATT against KLHL25, -0.0146 (inactive).

As to GUUUCAUCUGGGUUCGCUATT against SF3B3, the median seed-adjusted z-score is -2.53 (active). As to CGUCAUCAGACUCAAUGAATT against 12-Sep, the median seed-adjusted z-score is 0.286 (inactive). For GUCCCGCAGAUUCAACAAATT against SSBP3 the value was 0.00592 (inactive); for CGAGUACCGGGUCAAGAUATT against PLXND1, -0.064 (inactive). On to AGAUGUACCUAUGUCAAGATT against OVOL1, for which the median seed-adjusted z-score was -0.0414 (inactive). Regarding CAGUCCCAAUUUCCACUUUTT against PCDHB2, the median seed-adjusted z-score was 0 (inactive).

As for GCACCUCACCCAUCAAUGATT against RERE, the median seed-adjusted z-score is 0.129 (inactive).

Regarding GAGUCGUUGUCCAUCUUAATT against SR140, the median seed-adjusted z-score is 1.16 (active).

With GGUUUGAGCUUACUCUUCATT against ACCN5, the median seed-adjusted z-score was 0.227 (inactive). For CUACCACAAUCAUCGAAAATT against FABP3 the value was -0.0786 (inactive); for GCUGAUACCUUCUACCGUATT against GDPD2, -0.0868 (inactive); for CCGGCAAGAUUAUCGAGUATT against HCFC1, 1.47 (active). For CACGAGGAGUGGACAAUAUTT against UCK1 the value was -0.599 (inactive); for CCAGUACGCUAUGGACGUATT against MDN1, 0.187 (inactive). For GCCCUUACAGGGUAUCAAATT against DDX46 the value was -1.24 (active); for GCCUUUGCAGGUAUCAGAATT against LYPLA1, 0 (inactive); for CGGUCACAAUUUGCGCUGATT against ST8SIA3, -0.848 (inactive). Consider GGUUGGUGUUCGAUGAGUATT against ANXA6, for which the median seed-adjusted z-score is -1.01 (active). Regarding CACUAAUGGAUAUUGCCUATT against BMI1, the median seed-adjusted z-score is 0 (inactive). For GGAAGACAGAGAAUCGAAATT against SEMA5A, the median seed-adjusted z-score is -0.443 (inactive). Regarding GAUAAUUCCAUGACAUUAUTT against CYP39A1, the median seed-adjusted z-score is 0.196 (inactive). For GAUAUUCUCUGUGACGUGATT against BACH2 the value was 0 (inactive); for CUCUUCACGUCUGACCUGATT against HTR6, -0.463 (inactive); for CUAUAAAUGUAAACGAUGUTT against ZNF442, 1.06 (active). Consider GGAACAAACCCUUAGCUAATT against SLITRK1, for which the median seed-adjusted z-score is 0.215 (inactive).

In the case of CUCUGGUAGAAUCCAAUUATT against GIN1, the median seed-adjusted z-score was -0.0585 (inactive). For GGUUCUAGCUGUCAACAUUTT against AP1G2 the value was 0.0657 (inactive). For GAGCCUCCUCAAAUCCAAATT against SERPING1 the value was -0.244 (inactive); for AGCUACCGAUGGAAGAGGATT against CLK3, -1.11 (active); for GUCCUGUCUUGAUUAAAUUTT against CHST7, 0 (inactive). For GGCAGAACCUAUACCAGAATT against MED6 the value was -2.15 (active). As to CGCAAGGACAGAAAACCAATT against ASMT, the median seed-adjusted z-score was -0.322 (inactive). Turning to UCACCACCGUGUCUAAGAATT against MPO, the median seed-adjusted z-score was -0.223 (inactive). For GAUACAUGAAGGUAUACAATT against POLR3G the value was -0.485 (inactive).

For UGCACGAUCUUCUACCCAATT against TKTL1, the median seed-adjusted z-score was -0.495 (inactive). For GCACGUUUGAGUACGAAUATT against SFPQ the value was -1.15 (active); for CCUCCGUCCUGUUUAGGAATT against LCN2, 0.123 (inactive). Regarding GGAACAAAGACUAAAAACATT against TUBB6, the median seed-adjusted z-score was 0.63 (inactive). Take GGUACCUGCUGAUUCAGAATT against SLC2A5: the median seed-adjusted z-score is -0.429 (inactive). For ACACCCGCGUGUCUGAUUATT against PPAP2C the value was -1.12 (active); for GACCGACUGCAGAACAAUATT against PDE6B, -0.336 (inactive). For CUCUAUGAAUAUUGUAUUATT against BUD31 the value was 0.0554 (inactive). For the sequence CCAACGACGUGGUGCAGAATT against CLDN14, the median seed-adjusted z-score was -0.456 (inactive). For GGAAGACAAUUGCUAAGGUTT against TRO the value was 2.04 (active); for CCGGCUACCUGAUCGUGUATT against PITPNM1, -0.203 (inactive). For GGUAAUGACUCCACAGGGATT against SNRPN the value was -0.571 (inactive); for GGAGGACAUCGACCAGAUATT against APBA1, 0.305 (inactive); for GCUGUUGACUCACAAUGAUTT against GCLM, 0.0509 (inactive). For CUACAGUCGGGAACAUGAATT against CLK3 the value was -1.11 (active); for GGAAAAGUAUGAACUGAAATT against TREM1, 0 (inactive); for GCCAGAAUCCUUUAGCAGUTT against CRTC1, 0.00363 (inactive). On to GGAAAUCGUUCAGUAAGAATT against ZNF175, for which the median seed-adjusted z-score was -0.0194 (inactive).

As to CGACCGCACCUGGAAUGAATT against PLA2G4D, the median seed-adjusted z-score is -0.233 (inactive). For CAGUGGAUCAAAUAACGCATT against ADAMTS20 the value was 1.44 (active); for GGAAUGGACUCAGUGAUCATT against PFTK1, 0.088 (inactive); for GCACGACUGUUACUGGACUTT against POLRMT, 0.0812 (inactive). For GCGCAUCUAUGAUGACGAUTT against UBA1 the value was 1.34 (active). For GCCUUCACGUCUGAACAUATT against GAD2 the value was 0.0588 (inactive); for AAGGAGCAGUGGAUACUGATT against MST1, -1.47 (active); for CCUGUACGAUGAGAUAGAATT against CYFIP2, -0.322 (inactive). As for AGACCGAACUGGUUUCGCUTT against CDKN2C, the median seed-adjusted z-score was -0.0789 (inactive). For CCACGAUGAAGGAACGAGATT against PDE4A the value was -0.147 (inactive). Consider GGCUAGUACUGACAGAUGATT against CREB3, for which the median seed-adjusted z-score is 0.0509 (inactive). GCCCAAUACUUGCAAGUGATT against KCNA2: the median seed-adjusted z-score is -1.03 (active).

In the case of CAAAGACCCUUUAUUCGAATT against BTBD10, the median seed-adjusted z-score is 0.695 (inactive).

AGGUGAAACUUCGAAGACATT against TRPM3: the median seed-adjusted z-score was -0.633 (inactive). For CGCGGAAACUUGUCCCUAUTT against SP2 the value was -0.617 (inactive). Consider GUAACUUCCUAUUCACCAATT against EPAS1, for which the median seed-adjusted z-score is -0.166 (inactive). For the sequence GAGAAUAUCUGGAACCAGUTT against BDKRB1, the median seed-adjusted z-score is 0.448 (inactive).

Turning to GAAUCAGAAUACGUAGGAATT against PCDHA2, the median seed-adjusted z-score is 0.803 (inactive).
